Screening results from PubChem BioAssay.
Hits are enriched below; roughly 6.7% of the tested compounds scored in any of these assays.
Pf_Dd2_growth – blocks growth of Plasmodium falciparum Dd2 parasites; P. falciparum Dd2 growth, SYBR Green, 72 h; hits give low values; activity change, % at 10 µM; 94,000 compounds, 2.3% hits; AID 1159554; in the data active = activity change below about -80%; inconclusive = no clear call, values can overlap the other calls
T_cruzi_growth-1 – T. cruzi proliferation inhibition; T. cruzi beta-gal in NIH3T3, GalScreen luminescence, 90 h; inhibition, % at 8.34 µM; 77,000 compounds, 5.9% hits; AID 624255;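 active = mean inhibition above about 93%, with at least 55% of replicates each passing it, limit read from the data, passing the limit was not always enough; inconclusive = only one of those two conditions holds; inactive = neither condition holds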
C_diff_HTS – C. difficile growth inhibition; Clostridium difficile clinical isolate growth, OD600, 24 h; hits give low values; growth activity, negative = inhibition, % at 16 µg/mL (by protocol); 86,000 compounds, 0.25% hits; AID 1259249;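 active = mean growth activity at or below -80% and every replicate also at or below -80%; inconclusive = mean at or below -80% but some replicate above -80%; inactive = mean growth activity above -80%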;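 note: 0% = DMSO wells and -100% = levofloxacin 16 µg/mL wells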
T_cruzi_growth-2 – blocks T. cruzi growth in NIH3T3 host cells; shares compounds with T_cruzi_growth-1; T. cruzi beta-gal in NIH3T3, GalScreen luminescence, 90 h; inhibition, % at 8.35 µM; 5,600 compounds, 72% hits;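 active = mean replicate inhibition above about 95% and at least 55% of replicates individually reaching it, limit read from the data; inconclusive = only one of the two criteria is met; inactive = neither criterion is met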
T_cruzi_growth-3 – blocks T. cruzi growth in NIH3T3 host cells. shares compounds with T_cruzi_growth-1. T. cruzi beta-gal in NIH3T3, GalScreen luminescence, 90 h. inhibition, % at 2.09 µM. 5,600 compounds, 21% hits;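 active = mean inhibition above about 95%, with at least 55% of replicates also reaching it, limit read from the data; inconclusive = meets just one of the two conditions; inactive = meets neither condition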;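 note: plate controls were neutral control median for no effect and positive control median for full effect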
3T3_cytotox – kills mouse NIH/3T3 fibroblasts | AID 651742 | cytotoxicity (signal decrease), % at 8.35 µM | NIH/3T3 viability, CellTiter-Glo ATP luminescence, 90 h | shares compounds with T_cruzi_growth-1 | 5,600 compounds, 14% hits;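 active = mean signal decrease across replicates above about 35% based on untreated-well scatter, with enough replicates individually passing, limit read from the data; inconclusive = no rule stated though some were filed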;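 note: 0% = median of neutral control wells and 100% = median of positive control wells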
3T3_cytotox_2 – kills mouse NIH/3T3 fibroblasts. shares compounds with T_cruzi_growth-1. NIH/3T3 viability, CellTiter-Glo ATP luminescence, 90 h. inhibition, % at 24.9 µM. 5,600 compounds, 56% hits. AID 651744;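 active = mean loss of cell viability signal at or above a set limit, and enough replicates individually reaching it; inconclusive = meets only the mean limit or only the replicate share; inactive = meets neither condition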;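 note: 0% = median of neutral control wells and 100% = median of positive control wells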
* = called active by the depositor; ? = inconclusive; . = not tested or not shown.

SMILES Pf_Dd2_growth T_cruzi_growth-1 C_diff_HTS T_cruzi_growth-2 T_cruzi_growth-3 3T3_cytotox 3T3_cytotox_2
COc1ccc(S(=O)(=O)N(C)C[C@@H]2Oc3ccc(NC(=O)Cn4cnnn4)cc3C(=O)N([C@@H](C)CO)C[C@H]2C)cc1 19 -15 -3 . . . .
COc1ccccc1NC(=O)Nc1ccc2c(c1)C(=O)N(C)C[C@H](OC)[C@H](C)CN[C@H](C)CO2 4 -52 1 . . . .
C[C@@H]1CCCCO[C@@H](CN(C)CC2CCCCC2)[C@H](C)CN([C@@H](C)CO)C(=O)c2cc(NS(=O)(=O)c3ccc(Cl)cc3)ccc2O1 -36 102* 6 105* 94 26 106*
COc1ccccc1-c1ccc2c(c1)O[C@@H](CN(C)S(=O)(=O)c1ccc(C)cc1)[C@H](C)CN([C@@H](C)CO)S2(=O)=O -84* 126* 5 100* 71 24 46*
O=C(c1cccc(F)c1)N1CCCCN2[C@H](CO)[C@H](c3ccc(-c4ccccc4)cc3)[C@H]2C1 -30 103* 15 109* 22 5 88*
COc1ccccc1S(=O)(=O)N[C@@H]1CC[C@H](CC(=O)NCc2cc(F)cc(F)c2)O[C@H]1CO 13 . 2 . . . .
COc1ccc2c3c([nH]c2c1)[C@H](CO)N(Cc1ccc(Cl)cc1)CC31CN(Cc2ccccc2)C1 -45 . 29 . . . .
COc1cccc(NC(=O)N2[C@@H](CO)[C@H](c3ccccc3)[C@@H]2CNC(C)C)c1 -69 102* -2 101* 42 -18 -13
COc1ccc2c3c(n(C)c2c1)[C@@H](CO)N(S(=O)(=O)c1ccc(C)cc1)CC31CN(S(=O)(=O)c2ccc(C)cc2)C1 -73 . 1 . . . .
CN(C)CC#Cc1ccc([C@@H]2[C@@H](CO)N3CCCCN(C(=O)Nc4ccccc4F)C[C@@H]23)cc1 -42 34 5 . . . .
C[C@@H]1CCCCO[C@@H](CN(C)CC2CCCCC2)[C@H](C)CN([C@@H](C)CO)C(=O)c2cc(NC(=O)Nc3cccc4ccccc34)ccc2O1 -79 117 2 . . . .
CC(C)NC(=O)N(C)C[C@H]1OCCCC[C@H](C)Oc2ccc(NC(=O)Nc3ccc(C(F)(F)F)cc3)cc2C(=O)N([C@@H](C)CO)C[C@H]1C -33 49 9 . . . .
C[C@H](CO)N1C[C@H](C)[C@H](CN(C)C)Oc2cc(C#Cc3ccc(F)cc3)ccc2S1(=O)=O -2 -168 -1 . . . .
C[C@@H]1CN([C@@H](C)CO)C(=O)Cc2cc(NC(=O)C3CC3)ccc2O[C@H]1CN(C)Cc1ccc(-c2ccccc2)cc1 -8 114* 5 102* 85 11 103*
Cc1noc(C)c1NC(=O)N[C@@H]1C=C[C@H](CC(=O)NCc2ccc(Cl)c(Cl)c2)O[C@H]1CO 2 -57 12 . . . .
CC(C)NC(=O)N(C)C[C@@H]1Oc2cc(-c3ccncc3)ccc2S(=O)(=O)N([C@H](C)CO)C[C@H]1C -6 119* 2 ? 74 11 12
CCC(=O)N(C)C[C@@H]1Oc2cc(C#CCN(C)C)ccc2S(=O)(=O)N([C@H](C)CO)C[C@@H]1C 3 94 -2 . . . .
CC(=O)N(C)C[C@H]1Oc2cc(C#CC3CCCC3)ccc2S(=O)(=O)N([C@@H](C)CO)C[C@@H]1C -32 93 -3 . . . .
CO[C@@H]1CN(C)C(=O)c2cc(NS(=O)(=O)c3ccccc3)ccc2OC[C@H](C)N(Cc2cccnc2)C[C@@H]1C -9 24 . . . . .
Cc1noc(C)c1S(=O)(=O)Nc1ccc2c(c1)C(=O)N([C@H](C)CO)C[C@@H](C)[C@H](CN(C)Cc1ccc(C(F)(F)F)cc1)OCCCC[C@H](C)O2 -57 95 9 . . . .
N#C[C@@H]1[C@H](c2ccc(-c3ccc(F)cc3)cc2)[C@H](CO)N1c1nc(-c2ccccc2)cs1 32 101* -9 -11 31 -5 -11
CCNC(=O)C[C@H]1CC[C@H]2[C@@H](COC[C@@H](O)CN2C(=O)C2CCCC2)O1 -5 31 . . . . .
Cc1cccc(-c2ccc([C@@H]3[C@H]4CN(C(=O)c5cccnc5)CCCCN4[C@H]3CO)cc2)c1 44 104* -1 73 30 11 42*
CN1C(=O)c2cc(NC(=O)c3ccc(C#N)cc3)ccc2OC[C@H]2O[C@@H](CC(=O)NCc3ccc4c(c3)OCO4)CC[C@@H]21 . 31 6 . . . .
C[C@@H](NC(=O)[C@@H]1[C@@H](CO)[C@@H]2Cn3c(cccc3=O)[C@H]1N2Cc1cccnc1)c1ccccc1 12 -5 -5 . . . .
SMILES Pf_Dd2_growth T_cruzi_growth-1 C_diff_HTS T_cruzi_growth-2 T_cruzi_growth-3 3T3_cytotox 3T3_cytotox_2
C[C@H](CO)N1C[C@H](C)[C@H](CN(C)C(=O)Cc2ccccc2)OCCCC[C@H](C)Oc2ccc(NC(=O)Nc3ccc(F)cc3)cc2C1=O 50 40 -3 . . . .
O=C(NCCN1CCCCC1)[C@@H]1N[C@@H]2c3ccc(-c4ccncc4)c(=O)n3C[C@@H]2[C@H]1CO -6 101* . -17 -11 -9 -26
C[C@H]1CCCCO[C@@H](CN(C)C(=O)Nc2ccccc2)[C@@H](C)CN([C@@H](C)CO)C(=O)c2cc(NC(=O)Nc3ccccc3)ccc2O1 -20 ? -6 110* 10 -6 18
COc1ccc(-c2ccc3n(c2=O)C[C@@H]2[C@@H](CO)[C@H](C(=O)N(C)C)N(CC4CC4)[C@H]32)cc1 -3 103* 10 22 9 -3 19
C/C=C/c1ccc2c(c1)O[C@@H](CN(C)CC1CC1)[C@@H](C)CN([C@H](C)CO)S2(=O)=O -44 32 5 . . . .
C[C@H](NC(=O)C[C@H]1C[C@H]2c3cc(NC(=O)Nc4ccc(C(F)(F)F)cc4)ccc3O[C@H]2[C@@H](CO)O1)c1ccccc1 -27 ? 9 77 41 8 -2
CCC(=O)Nc1ccc2c(c1)OC[C@@H](C)N(Cc1ccncc1)C[C@@H](C)[C@H](OC)CN(C)C2=O 18 31 . . . . .
CO[C@H](CN(C)C(=O)c1ccc2c(c1)OCO2)[C@@H](C)CN([C@@H](C)CO)S(=O)(=O)c1ccccc1 9 18 . . . . .
C[C@@H]1CN([C@H](C)CO)C(=O)c2cc(NS(=O)(=O)c3ccc(Cl)cc3)ccc2O[C@@H](C)CCCCO[C@H]1CN(C)S(=O)(=O)c1ccccc1 -36 . -1 . . . .
COc1ccc(S(=O)(=O)N(C)C[C@H]2OCCCC[C@H](C)Oc3ccc(NC(=O)C4CCCCC4)cc3C(=O)N([C@@H](C)CO)C[C@@H]2C)cc1 ? 106* 7 105* 79 0 -26
C[C@@H]1CN([C@@H](C)CO)C(=O)c2ccccc2-c2ccccc2CO[C@@H]1CN(C)C(=O)Nc1ccnc(N2CCOCC2)c1 14 106* -7 107* 88 -1 28*
